For 32 compounds, activation over 3SD threshold, potentiation, less the hit threshold and activity over 3SD threshold results are on record in PubChem BioAssay.

This is one part of the list. Activity calls are given as the source filed them.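 Rule for the calls, unless noted: active = fluorescence ratio rise of at least 3 SD above the vehicle-control mean, seen in both replicates; inactive = the rest.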

Sequence of Potassium voltage-gated channel subfamily KQT member 1 (Homo sapiens) (P51787 whole entry, looked up): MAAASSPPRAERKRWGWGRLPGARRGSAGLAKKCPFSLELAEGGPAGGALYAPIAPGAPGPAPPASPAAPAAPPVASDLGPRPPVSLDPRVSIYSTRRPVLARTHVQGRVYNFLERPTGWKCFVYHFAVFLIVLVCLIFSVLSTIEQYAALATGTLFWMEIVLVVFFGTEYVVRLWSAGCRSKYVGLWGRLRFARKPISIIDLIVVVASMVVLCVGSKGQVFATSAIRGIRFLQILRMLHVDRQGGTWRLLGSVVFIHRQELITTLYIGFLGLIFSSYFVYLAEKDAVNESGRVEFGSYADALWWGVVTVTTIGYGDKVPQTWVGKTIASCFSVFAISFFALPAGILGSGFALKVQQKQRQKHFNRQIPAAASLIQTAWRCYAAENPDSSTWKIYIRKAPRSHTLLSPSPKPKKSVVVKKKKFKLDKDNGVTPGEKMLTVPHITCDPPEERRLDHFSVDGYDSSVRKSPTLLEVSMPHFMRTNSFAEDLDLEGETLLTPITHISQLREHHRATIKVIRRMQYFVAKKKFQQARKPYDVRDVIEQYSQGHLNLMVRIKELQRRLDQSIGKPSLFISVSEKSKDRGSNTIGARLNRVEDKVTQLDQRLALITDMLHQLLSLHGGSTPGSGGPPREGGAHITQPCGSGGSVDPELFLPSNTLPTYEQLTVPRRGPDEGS
Sequence of Potassium voltage-gated channel subfamily KQT member 2 (Rattus norvegicus) (O88943 whole entry, looked up): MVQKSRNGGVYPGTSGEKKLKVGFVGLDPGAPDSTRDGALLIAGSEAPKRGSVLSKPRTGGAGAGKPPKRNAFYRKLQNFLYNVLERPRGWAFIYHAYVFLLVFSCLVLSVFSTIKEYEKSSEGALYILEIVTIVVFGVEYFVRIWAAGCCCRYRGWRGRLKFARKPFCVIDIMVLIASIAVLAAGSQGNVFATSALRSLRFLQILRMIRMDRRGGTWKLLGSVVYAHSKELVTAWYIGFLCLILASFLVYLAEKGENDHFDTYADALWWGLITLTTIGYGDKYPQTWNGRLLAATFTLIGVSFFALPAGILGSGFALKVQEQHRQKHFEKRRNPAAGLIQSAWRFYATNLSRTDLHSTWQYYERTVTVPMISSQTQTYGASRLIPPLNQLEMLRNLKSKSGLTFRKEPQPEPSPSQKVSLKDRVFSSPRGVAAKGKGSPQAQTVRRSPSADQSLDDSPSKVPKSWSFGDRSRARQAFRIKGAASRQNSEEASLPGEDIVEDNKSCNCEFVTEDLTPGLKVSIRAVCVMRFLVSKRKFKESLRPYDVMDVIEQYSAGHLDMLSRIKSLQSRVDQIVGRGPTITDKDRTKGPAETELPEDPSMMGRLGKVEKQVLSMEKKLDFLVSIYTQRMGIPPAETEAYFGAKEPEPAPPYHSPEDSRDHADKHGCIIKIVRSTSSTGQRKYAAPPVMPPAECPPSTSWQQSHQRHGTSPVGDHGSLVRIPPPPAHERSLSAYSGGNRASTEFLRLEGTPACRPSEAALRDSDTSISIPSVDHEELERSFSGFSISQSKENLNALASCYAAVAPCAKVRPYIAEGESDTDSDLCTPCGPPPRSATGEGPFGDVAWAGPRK

The first test has as its target Potassium voltage-gated channel subfamily KQT member 1 (Homo sapiens) (UniProt P51787). The experiment in a line: human KCNQ1 channel potentiation off-target, confirmation, selectivity assay for KCNQ2 potentiator project, cell-based, CHO, FluxOR thallium flux (AID 2283;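 active = fluorescence ratio rise of at least 3 SD of vehicle wells above their mean, in both replicate wells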;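 note: 0% = vehicle mean plus 3 SD and 100% = vehicle minus unstimulated blank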). Particulars: CHO KCNQ1 stable, FluxOR thallium flux fluorescence; at 10 µM; active compounds read high; beyond 3SD, as % of vehicle-control signal.
In the case of `CCOC(=O)c1c(NC(=S)NC)sc2c1CCCC2`, the activation over 3SD threshold was -17.4% (inactive).
The same measure, in the same setting: the result for `Oc1c(Cl)cc(Cl)cc1/C=N/c1ncn[nH]1` reads -9.2% (inactive).
As to `Cc1ccc(S(=O)(=O)N2CCN(C(=O)COC(=O)c3c(C)cc(C)cc3C)CC2)c(C)c1`, the activation over 3SD threshold is -20.8% (inactive).
Same read-out and setting: the result for `CCc1ccc(NC(=O)C(=O)NNC(=O)c2cccs2)cc1` reads 85.7% (active); that for `S=C(NCc1ccc(Cl)cc1)NC12CC3CC(CC(C3)C1)C2`, -0.2% (inactive); that for `O=C(Nc1ccc(Oc2ccccc2)cc1)c1ccco1`, 26% (active).
Still for that read-out and setting: the result for `CC1=C/C(=N\OS(=O)(=O)c2ccccc2)C=CC1=O` reads -8.8% (inactive); that for `CC(NC(=O)Nc1ccccc1)c1ccccc1` (stereo not given), -0.5% (inactive); that for `COc1ccc(NC(=O)/C(Cl)=C(/Cl)S(=O)Cc2ccc(C)cc2)cn1` (stereo not given), -20.5% (inactive).
Consider `CCN(CC(=O)NC(=O)NCc1ccccc1)Cc1nc2ccccc2c(=O)[nH]1`, for which the activation over 3SD threshold is -14.6% (inactive).
The same measure, in the same setting: the result for `CCCCNC(=O)Nc1c(C)cc(SC#N)cc1C` reads 75.2% (active); that for `CC(=O)NNC(=O)c1csc(Cc2c(Cl)sc3ccc(Cl)cc23)n1`, -5% (inactive); that for `Cc1ccc(/C=N/NC(=O)c2cc3ccccc3cc2O)o1`, -6.4% (inactive).
Take `N#Cc1c(-c2ccccc2)nc(SCc2cccc(C(F)(F)F)c2)[nH]c1=O`: the activation over 3SD threshold was -15% (inactive).
Still for that read-out and setting: the result for `O=C(NCc1ccc2c(c1)OCO2)C12CC3CC(CC(C3)C1)C2` reads -10.2% (inactive).
Take `Cc1cccc(NC(=O)CSC(N)=O)c1C`: the activation over 3SD threshold is -15.2% (inactive).

The next test concerns the target Potassium voltage-gated channel subfamily KQT member 2 (Rattus norvegicus) (UniProt O88943). The experiment in a line: rat KCNQ2 channel potentiators, confirmation, cell-based, CHO, FluxOR thallium flux, duplicate (AID 2287;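 active = fluorescence ratio rising 3 SD or more over the vehicle control mean in both replicates, plus primary screen hit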;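 note: peak minus minimum thallium fluorescence divided by baseline after K/Tl stimulus; 0% = vehicle mean plus 3 SD and 100% = vehicle minus unstimulated blank difference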). The following applies: CHO-KCNQ2 cells, FluxOR thallium flux fluorescence; at 10 µM; active compounds read high.
Turning to `C/C(=N\NC(=O)c1ccoc1C)c1ccccc1O`, the potentiation, less the hit threshold was 52.9% (active).
Still for that read-out and setting: as for `CCn1c2ccccc2c2cc(NC(=O)CNC)ccc21`, the figure is 1.9% (active).
On to `O=C(NNC1=C(C(=O)C(F)(F)F)CCC1)c1ccncc1`, for which the potentiation, less the hit threshold is 1.3% (active).
Still for that read-out and setting: as for `Cc1ccc(NC(=O)C2CC2c2ccccc2)cc1` (stereo not given), the figure is 26.2% (active); as for `Cc1[nH]n(-c2cccc(Cl)c2)c(=O)c1/C=N/n1c(C)nc2ccccc2c1=O`, 1.8% (active); as for `COc1cccc(NC(=O)C2C(c3ccccc3)C2(Cl)Cl)c1` (stereo not given), 7% (active).
The same measure, in the same setting: as for `CCC1(C)Cc2c(sc3[nH]c(=S)n(Cc4ccccc4)c(=O)c23)CO1` (stereo not given), the figure is 66% (active); as for `CCn1c(O)c(N=NC2=NC(=O)CS2)c2cc(C)ccc21`, 0.3% (active); as for `CCn1c(=S)[nH]c2sc3c(c2c1=O)CCCCC3`, 43.5% (active).
As to `CCC1(C)Cc2c(sc3nnn(CC(=O)Nc4ccc(Cl)cc4)c(=O)c23)CO1` (stereo not given), the potentiation, less the hit threshold is 2.2% (active).
Take `Cc1cccc(NC(=S)NC(=O)c2ccc(Br)o2)c1`: the potentiation, less the hit threshold is 35.5% (active).
Regarding `CS(=O)(=O)c1sc(C(=O)NC(=S)Nc2ccc(OC(F)(F)F)cc2)c2c1C=CCC2`, the potentiation, less the hit threshold was -3.3% (inactive).
On the same count and under the same terms, as for `CCOC(=O)c1sc(=S)n2c1[nH]c(=O)c1ccc(C(=O)OC)cc12`, the figure is 26.7% (active); as for `O=C(NCc1ccc2c(c1)OCO2)c1ccc(Cl)s1`, 16.7% (active).
With `CSc1nnc(NC(=O)c2nc(S(=O)(=O)Cc3ccc(C)cc3)ncc2Cl)s1`, the potentiation, less the hit threshold was 67.6% (active).
Same read-out and setting: as for `FC(F)(F)c1cccc(NC(=S)Nc2cccc(Cl)c2)c1`, the figure is -4.8% (inactive).
Regarding `CCOC(=O)c1c(NC(=S)NC)sc2c1CCCC2`, the potentiation, less the hit threshold is 16.6% (active).
On the same count and under the same terms, as for `Oc1c(Cl)cc(Cl)cc1/C=N/c1ncn[nH]1`, the figure is 37.8% (active); as for `Cc1ccc(S(=O)(=O)N2CCN(C(=O)COC(=O)c3c(C)cc(C)cc3C)CC2)c(C)c1`, 14.7% (active).
As for `CCc1ccc(NC(=O)C(=O)NNC(=O)c2cccs2)cc1`, the potentiation, less the hit threshold was 26.8% (active).
`S=C(NCc1ccc(Cl)cc1)NC12CC3CC(CC(C3)C1)C2`: the potentiation, less the hit threshold was 9% (active).
Same read-out and setting: as for `O=C(Nc1ccc(Oc2ccccc2)cc1)c1ccco1`, the figure is 37.7% (active).
For `CC1=C/C(=N\OS(=O)(=O)c2ccccc2)C=CC1=O`, the potentiation, less the hit threshold was 0.8% (active).
Same read-out and setting: as for `CC(NC(=O)Nc1ccccc1)c1ccccc1` (stereo not given), the figure is 22.8% (active); as for `COc1ccc(NC(=O)/C(Cl)=C(/Cl)S(=O)Cc2ccc(C)cc2)cn1` (stereo not given), 0.8% (active); as for `CCN(CC(=O)NC(=O)NCc1ccccc1)Cc1nc2ccccc2c(=O)[nH]1`, -3% (inactive).
The same measure, in the same setting: the result for `CCCCNC(=O)Nc1c(C)cc(SC#N)cc1C` reads 19.5% (active); that for `CC(=O)NNC(=O)c1csc(Cc2c(Cl)sc3ccc(Cl)cc23)n1`, 12.3% (active); that for `Cc1ccc(/C=N/NC(=O)c2cc3ccccc3cc2O)o1`, 69% (active).
On the same count and under the same terms, the result for `N#Cc1c(-c2ccccc2)nc(SCc2cccc(C(F)(F)F)c2)[nH]c1=O` reads 6% (active).
Turning to `O=C(NCc1ccc2c(c1)OCO2)C12CC3CC(CC(C3)C1)C2`, the potentiation, less the hit threshold is 73.5% (active).
`Cc1cccc(NC(=O)CSC(N)=O)c1C`: the potentiation, less the hit threshold is 56.1% (active).

For a further test, the target named is Inward rectifier potassium channel 2 (Mus musculus) (UniProt P35561). The experiment in a line: PubChem AID 2345.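 Note: 0% = vehicle mean plus 3 SD and 100% = vehicle minus no-stimulus blank window.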 The following applies: HEK293 Kir2.1, FluxOR thallium flux fluorescence; at 10 µM; active compounds read high.
Sequence of Inward rectifier potassium channel 2 (Mus musculus) (P35561 whole entry, looked up): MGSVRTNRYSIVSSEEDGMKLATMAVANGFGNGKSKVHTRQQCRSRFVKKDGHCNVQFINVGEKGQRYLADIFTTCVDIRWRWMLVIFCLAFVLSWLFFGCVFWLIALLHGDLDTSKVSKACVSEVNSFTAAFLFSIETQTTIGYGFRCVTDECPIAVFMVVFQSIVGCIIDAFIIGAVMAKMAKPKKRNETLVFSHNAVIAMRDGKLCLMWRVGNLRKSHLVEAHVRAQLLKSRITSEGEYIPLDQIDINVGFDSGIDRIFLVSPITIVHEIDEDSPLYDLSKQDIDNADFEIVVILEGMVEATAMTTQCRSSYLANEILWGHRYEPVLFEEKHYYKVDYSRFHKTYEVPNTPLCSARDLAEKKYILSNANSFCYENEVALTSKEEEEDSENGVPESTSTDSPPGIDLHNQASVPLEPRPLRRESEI
For the compound `C/C(=N\NC(=O)c1ccoc1C)c1ccccc1O`, the activity over 3SD threshold was -16.7% (inactive).
On to `CCn1c2ccccc2c2cc(NC(=O)CNC)ccc21`, for which the activity over 3SD threshold was -90% (inactive).
Take `O=C(NNC1=C(C(=O)C(F)(F)F)CCC1)c1ccncc1`: the activity over 3SD threshold is -36.3% (inactive).
On the same count and under the same terms, as for `Cc1ccc(NC(=O)C2CC2c2ccccc2)cc1` (stereo not given), the figure is -35.9% (inactive).
In the case of `Cc1[nH]n(-c2cccc(Cl)c2)c(=O)c1/C=N/n1c(C)nc2ccccc2c1=O`, the activity over 3SD threshold was -35.9% (inactive).
Turning to `COc1cccc(NC(=O)C2C(c3ccccc3)C2(Cl)Cl)c1` (stereo not given), the activity over 3SD threshold is -29.8% (inactive).
As to `CCC1(C)Cc2c(sc3[nH]c(=S)n(Cc4ccccc4)c(=O)c23)CO1` (stereo not given), the activity over 3SD threshold is 10.5% (active).
Take `CCn1c(O)c(N=NC2=NC(=O)CS2)c2cc(C)ccc21`: the activity over 3SD threshold was -27.4% (inactive).
For `CCn1c(=S)[nH]c2sc3c(c2c1=O)CCCCC3`, the activity over 3SD threshold is -16.8% (inactive).
As for `CCC1(C)Cc2c(sc3nnn(CC(=O)Nc4ccc(Cl)cc4)c(=O)c23)CO1` (stereo not given), the activity over 3SD threshold was -36.4% (inactive).
Regarding `Cc1cccc(NC(=S)NC(=O)c2ccc(Br)o2)c1`, the activity over 3SD threshold is -35.5% (inactive).
The same measure, in the same setting: the result for `CS(=O)(=O)c1sc(C(=O)NC(=S)Nc2ccc(OC(F)(F)F)cc2)c2c1C=CCC2` reads -36.7% (inactive).
Same read-out and setting: as for `CCOC(=O)c1sc(=S)n2c1[nH]c(=O)c1ccc(C(=O)OC)cc12`, the figure is -43.9% (inactive); as for `O=C(NCc1ccc2c(c1)OCO2)c1ccc(Cl)s1`, -17.6% (inactive).
With `CSc1nnc(NC(=O)c2nc(S(=O)(=O)Cc3ccc(C)cc3)ncc2Cl)s1`, the activity over 3SD threshold is -50.4% (inactive).
Still for that read-out and setting: the result for `FC(F)(F)c1cccc(NC(=S)Nc2cccc(Cl)c2)c1` reads -40.2% (inactive).
Regarding `CCOC(=O)c1c(NC(=S)NC)sc2c1CCCC2`, the activity over 3SD threshold was -37.6% (inactive).
Still for that read-out and setting: as for `Oc1c(Cl)cc(Cl)cc1/C=N/c1ncn[nH]1`, the figure is -28.1% (inactive); as for `Cc1ccc(S(=O)(=O)N2CCN(C(=O)COC(=O)c3c(C)cc(C)cc3C)CC2)c(C)c1`, -17.6% (inactive); as for `CCc1ccc(NC(=O)C(=O)NNC(=O)c2cccs2)cc1`, -22.9% (inactive).
On to `S=C(NCc1ccc(Cl)cc1)NC12CC3CC(CC(C3)C1)C2`, for which the activity over 3SD threshold is -9.25% (inactive).
Still for that read-out and setting: the result for `O=C(Nc1ccc(Oc2ccccc2)cc1)c1ccco1` reads -25.3% (inactive).
The same measure, in the same setting: the result for `CC1=C/C(=N\OS(=O)(=O)c2ccccc2)C=CC1=O` reads -51.4% (inactive).
On to `CC(NC(=O)Nc1ccccc1)c1ccccc1` (stereo not given), for which the activity over 3SD threshold was -35.8% (inactive).
Consider `COc1ccc(NC(=O)/C(Cl)=C(/Cl)S(=O)Cc2ccc(C)cc2)cn1` (stereo not given), for which the activity over 3SD threshold was -44.7% (inactive).
As for `CCN(CC(=O)NC(=O)NCc1ccccc1)Cc1nc2ccccc2c(=O)[nH]1`, the activity over 3SD threshold is -39% (inactive).
On the same count and under the same terms, as for `CCCCNC(=O)Nc1c(C)cc(SC#N)cc1C`, the figure is -33.2% (inactive); as for `CC(=O)NNC(=O)c1csc(Cc2c(Cl)sc3ccc(Cl)cc23)n1`, -69.1% (inactive); as for `Cc1ccc(/C=N/NC(=O)c2cc3ccccc3cc2O)o1`, -20.1% (inactive).
Still for that read-out and setting: the result for `N#Cc1c(-c2ccccc2)nc(SCc2cccc(C(F)(F)F)c2)[nH]c1=O` reads -39.2% (inactive); that for `O=C(NCc1ccc2c(c1)OCO2)C12CC3CC(CC(C3)C1)C2`, -47% (inactive).
On the same count and under the same terms, the result for `Cc1cccc(NC(=O)CSC(N)=O)c1C` reads -46.1% (inactive).
